# ATXN2 expr inh = ATXN2 expression inhibition; HEK-293 ATXN2-luciferase reporter, luminescence, 24 h; Potency, µM (titrated, usually from 57 µM), without a hit: top-dose activity change, negative = inhibition, usual class: inhibitors; 360,000 compounds, 0.72% hits; also: potency is read from the fitted curve at half-maximal effect; % is scaled to controls: 0 for no effect and ±100 for the full control effect; nearly all actives have a fitted effect of over 55% in size
#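 qHTS (up to 57 uM final) was run with 24 h compound exposure of reporter cells at 37 °C. Each well was multiplexed: SteadyGlo luminescence measured ATXN2-luciferase expression after a fluorogenic Gly-Phe-AFC viability readout (25 uM final).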
# IL-1B inflam inh = inflammasome signaling inhibition, IL-1 beta readout; 360,000 compounds, 4.7% hits; THP-1 LPS/ATP IL-1B secretion, AlphaLISA, 16 h; stronger effect = lower value; activity change, % at 57.5 µM; in the data active = activity change below about -50%; inconclusive = mostly about -30% to -49%; also: % is scaled to controls: 0 for no effect and ±100 for the full control effect
#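 Secreted IL-1B measured by AlphaLISA bead assay after 16 h compound exposure of THP-1 cells; compounds (final up to 57.5 uM) added 1 h before LPS (250 ng/mL) and ATP (1.25 mM) stimulation; lower signal means less secretion.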
# D3 ag = agonists of human D3 dopamine receptor | 410,000 compounds, 0.58% hits | max activation, % | P35462 | D3R DiscoveRx beta-arrestin cells, luminescence, 90 min; in the data active = max activation above about 30%; also: 0% is about no effect
# Target sequence (P35462 whole entry, looked up): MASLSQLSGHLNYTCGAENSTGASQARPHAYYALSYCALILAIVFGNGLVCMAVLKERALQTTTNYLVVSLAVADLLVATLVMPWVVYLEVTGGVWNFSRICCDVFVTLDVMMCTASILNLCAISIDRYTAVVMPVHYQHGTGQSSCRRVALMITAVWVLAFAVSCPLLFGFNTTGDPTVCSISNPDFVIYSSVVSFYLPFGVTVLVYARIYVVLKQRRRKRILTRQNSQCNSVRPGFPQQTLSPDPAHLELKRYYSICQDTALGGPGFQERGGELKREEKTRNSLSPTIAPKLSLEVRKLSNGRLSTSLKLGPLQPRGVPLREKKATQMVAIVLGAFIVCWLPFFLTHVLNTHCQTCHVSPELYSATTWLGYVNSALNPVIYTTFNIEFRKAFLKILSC
#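 Agonist-mode cell screen: cells plated at 1500/well and incubated overnight at 37 °C, then exposed to library compounds for 90 min at 37 °C. Detection reagent was added for 30–60 min at room temperature, and luminescence was read.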
# S2 tox = cell viability loss in ATXN counter-screen; S2 cells (HEK-293 line with an ATXN2-luciferase reporter) viability, CellTiter-Fluor protease fluorescence, 24 h; Potency, µM (series often up to 56.7 µM), most hits filed as cytotoxic; 400,000 compounds, 0.49% hits; AID 651635; also: potency is read from the fitted curve at half-maximal effect; nearly all actives have a fitted effect of over 40% in size
# DRD3 antagonist = D3 dopamine receptor (human) antagonism; P35462; D3R cells, DiscoveRx beta-arrestin luminescence, antagonist mode; stronger effect = lower value; max response, negative = inhibition, %; 360,000 compounds, 2.5% hits; AID 652054; in the data active = max response below about -50%; inconclusive = no clear call, values can overlap the other calls; also: % is scaled to controls: 0 for no effect and ±100 for the full control effect
#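 Cells expressing the human receptor were seeded at 1500 cells/well, incubated overnight at 37 degrees C in 5% CO2, then exposed to library compounds with dopamine controls for 90 minutes at 37 degrees C before luminescent detection.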
# a7 integrin act = integrin-mediated muscular dystrophy alleviation activation | 350,000 compounds, 0.064% hits | Potency, µM (doses to about 38.3 µM), inactives show at the top dose activation, actives largely listed as activators | alpha7betagal myoblasts, beta-gal FDG fluorescence, 48 h | AID 624291;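 also: potency is read from the fitted curve at half-maximal effect; 100% = response of the positive control SU9516; nearly all actives have a fitted effect of over 60% in size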
#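 Alpha7betagal+/- myoblasts (passage 13) were plated 16-24 hr, then exposed to compounds (1:260 dilution of DMSO stock) for 48 hours at 37C. After MPER lysis, β-galactosidase reporter activity was read as FDG fluorescence (ex 480/em 540) after 30 minutes.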
# * hit, by the source's call; i = inactive; ? = inconclusive; · = not tested or not shown; [ ] = another dose, or the depositor's remark. An excerpt weighted towards active compounds, which were near 7% of everything screened. Unless noted, calls follow the shape of the dose curve; as a rule, active = well fitted curve in the direction sought with a large enough effect; inconclusive = small, poorly fitted or top-dose-only effect, or another doubt; inactive = no such curve, though single readings can be large; an effect the other way counts as inactive or inconclusive.
SMILES,ATXN2 expr inh,IL-1B inflam inh,D3 ag,S2 tox,DRD3 antagonist,a7 integrin act
CC(C)C(NS(=O)(=O)c1cccc2nsnc12)C(=O)N1CCn2c1nc1ccccc12 (centres undefined),1%,2,2,i,3,-10%
Cc1cccc(CN2C(=O)c3ccccc3S(=O)(=O)c3ccc(C(=O)OCC4CCCO4)cc32)c1 (centres undefined),-5%,·,5,i,·,·
CN1CCN(c2ccccc2NC(=O)c2cccc(OCc3ccccc3)c2)CC1,-23%,-65*,-30,i,-29,-49%
CCOc1ccc(CNC2CCCc3ccccc32)cc1 (centres undefined),-28%,-25,-22,i,-51*,-44%
Cc1ccc(-c2noc(CCC(=O)NC3CCN(Cc4ccccc4)CC3)n2)cc1,-18%,?,-2,i,1,-15%
Cc1ccccc1Nc1cc(C)c2c(O)cccc2n1,19%,-87*,1,?,21,-5%
O=C(NC1CC1)C1=C[C@H](c2csc3ccccc23)C[C@H](OCc2ccc(CO)cc2)O1,-21%,-16,4,?,-26,2%
Cc1cc(C)c(C#N)c(SCCS(=O)(=O)c2ccc(Cl)cc2)n1,-27%,-76*,7,i,4,-57%
CCC(C)NCCOc1ccc(C)cc1[N+](=O)[O-] (centres undefined),-21%,-54*,-17,i,-60*,16%
COc1ccc(C(=O)OCCN2CCCCC2)cc1,24%,-2,-11,i,-78*,-21%
CN(C)S(=O)(=O)c1ccc(C(=O)Nc2nc3ccccc3[nH]2)cc1,49%,-3,4,i,4,8.9µM*
CCCCN(CC)Cc1ccc(CNC(=O)Nc2ccc(Cl)cc2)o1,?,-62*,-17,i,-16,-69%
O=C(c1cnn2c(C(F)(F)F)cc(-c3ccccc3)nc12)N1CCCCC1c1cccnc1 (centres undefined),-33%,-29,-21,i,-13,-28%
Cc1ccc(N=Nc2ccc(C)cc2NC(=O)Nc2ccccc2F)cc1,·,7,1,?,-2,-7%
Cc1ccc2nc(-c3ccc(NS(=O)(=O)c4ccc(F)cc4)cc3)sc2c1,60%[11.3 µM],-103*,10,·,33,-6%
O=C(Cc1ccc(Cl)cc1Cl)Nc1cccc(S(=O)(=O)Nc2ccccc2F)c1,-11%,-102*,-1,i,-19,0%
COc1ccc(OC)c(Nc2ccc(Nc3cc(OC)ccc3OC)nn2)c1,-15%,-101*,-10,i,4,-26%
O=C(Nc1sc2c(c1C(=O)O)CCCCC2)c1ccccc1,-14%,31,-14,i,-19,-7%
Oc1c(Cl)cc(Cl)cc1C=Nc1ccc2c(c1)OCCO2,-5%,91,-18,i,-52*,-29%
COc1cc2c(cc1OC)CN(Cc1ccccc1)CC2,-1%,5,-27,i,-24,-21%
COc1ccc(-c2c3c(nc4sc5c(=O)[nH]c(C)nc5c24)CCC3)cc1,-18%,61,0,i,11,-19%
CC(=O)Nc1nc(C)nc(-c2ccccc2OC(C)=O)n1,3%,3,31*,i,18,0%
COc1ccc(-n2cc(CNCC3CCOCC3)c(-c3cccc(F)c3)n2)cc1,·,-56*,-2,i,0,-52%
C[C@H](NC(=O)c1nc[nH]c1C(=O)N[C@@H](Cc1ccccc1)C(=O)OC(C)(C)C)c1ccccc1,?,?,-43,?,-58*,-27%
COc1ccc(CCNC(=O)CSc2ccc3ccccc3c2)cc1OC,-9%,2,-23,i,12,0%
SMILES,ATXN2 expr inh,IL-1B inflam inh,D3 ag,S2 tox,DRD3 antagonist,a7 integrin act
COc1ccc(-c2c3c(nc4sc(C(=O)Nc5cc(C)on5)c(N)c24)CCC3)cc1,-20%,-88*,3,i,-14,10%
CCN=C(Nc1ccc(Cl)cc1)c1cccnc1,3%,-18,-8,i,?,13%
CC(=O)Nc1ccc(-c2cc(NC(C)=O)n(-c3ccccc3)n2)cc1,9%,4,5,i,0,38%
Cc1cc(C)nc(/N=C(\N)Nc2ccc(OCCC(C)C)cc2)n1,-39%,-98*,5,i,12,-76%
COc1ccc(OC)c(NC(=O)c2c(NCc3ccc(N(C)C)cc3)sc3c2CCCC3)c1,?,·,2,22µM*,·,·
CCC1=NN(C(=O)c2ccc([N+](=O)[O-])cc2)C(O)(c2ccccc2)C1 (centres undefined),?,-24,-17,28µM*,?,1%
CN(C)c1nc(=NCc2cccs2)ss1,?,-60*,-2,?,-15,-55%
Clc1cccc(OCCOCCN2CCNCC2)c1Cl,-6%,-22,-45,i,?,-18%
c1ccc2c(c1)CCCc1cc(NCCN3CCOCC3)nnc1-2,-1%,10,-19,i,-24,·
Cc1c(O)ccc2c3c(c(=O)oc12)CCCC3,-7%,-1,1,i,12,-8%
COc1cccc(NC(=O)NCc2ccccc2Cl)c1,36%,-8,-6,i,-26,16%
CC(=O)Nc1ccc(C(=O)NNC(=O)c2csc(N3CCOCC3)n2)cc1,·,-28,-3,i,-15,-17%
CCCOc1ccc(-c2c(C(=O)N/N=C/c3ccncc3)nnn2-c2nonc2N)cc1,1%,-54*,1,i,8,-3%
Cc1cccc(NC(=O)CSc2cn(CC(=O)N3CCCCCC3)c3ccccc23)c1,·,·,-15,·,·,·
O=C(Nc1cccc(Cl)c1)C1C2CCC3C(CCC21)C3(Cl)Cl (centres undefined),?,-72*,3,?,16,-20%
COc1ccccc1CCCNC(=O)C1CCC(=O)N(CCc2cccc(F)c2)C1 (centres undefined),1%,11,-10,i,1,-22%
CCC(=O)OC1(C(C)=O)CCC2C3CCC4=CC(=O)CCC4(C)C3CCC21C (centres undefined),20µM*,-26,-11,?,-15,11%
CNC(=O)Nc1cc(C)nn1C,·,15,-2,i,3,-28%
COc1cc(-c2cc(NC=O)c3ncc(-c4cccc(C(F)(F)F)c4)n3c2)cc(OC)c1OC,-16%,-28,1,i,5,·

# Bioassay records: PubChem, National Center for Advancing Translational Sciences (NCATS)
